From PubChem BioAssay AID624137 (Broad Institute, 2012) come the findings set out here.

Each structure is given as a SMILES string. Hit rate of the full screen: of about 31,000 compounds, about 360 (1.2%) were called active. The sample holds actives, similar compounds and a random draw of the others, so the mix is not that of the screen. How the calls were made is not given here.

DNA-binding protein inhibitor ID-4 (Homo sapiens), sequence (P47928 whole entry, looked up): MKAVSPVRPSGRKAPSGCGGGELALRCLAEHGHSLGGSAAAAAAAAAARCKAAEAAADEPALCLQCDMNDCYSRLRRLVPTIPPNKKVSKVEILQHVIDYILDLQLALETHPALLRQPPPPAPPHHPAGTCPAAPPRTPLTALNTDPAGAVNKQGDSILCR

This assay concerns the target DNA-binding protein inhibitor ID-4 (Homo sapiens) (UniProt P47928). As to the kind of experiment: PubChem AID 624137.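 Further: a binder raises fluorescence above local background on the spot.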 To be noted: small molecule microarray, Flag-ID4 binding, fluorescence F/B.
With `c1cncc(CNCCc2c[nH]c3ccccc23)c1`, the outcome was active.

For `COc1ccc2[nH]cc(CCNCc3ccc(Br)cc3)c2c1`, the result was inactive.

As for `Cc1cc(OCc2cc(C(=O)O)oc2C)c2c3c(c(=O)oc2c1)CCCC3`, the compound was called inactive.

With `Cc1ccc(OC(=O)N(C)C[C@@H]2OCc3cnnn3CCCC(=O)N([C@H](C)CO)C[C@@H]2C)cc1`, the result was inactive.

Consider `COC(/C=C/CC/C=C/C(=O)O)C(O)C(C)C(O)/C(C)=C/C(C)C(=O)CCCC1CC(=O)NC(=O)C1` (stereo not given), for which the compound was classed as inactive.
